Assay results: PubChem BioAssay (NCATS)
Results filed as inconclusive are left out. Active and inactive are the calls of the source. The call rests on the fitted dose curve; in most records, active means well fitted curve in the direction sought with a large enough effect; inconclusive means small, poorly fitted or top-dose-only effect, or another doubt; inactive means no such curve, though single readings can be large; an effect the other way counts as inactive or inconclusive.

Legend:
NIH3T3 = test: qHTS assay to identify novel small-molecules to repurpose for Merkel cell carcinoma treatment (AID 1296009); settings: MCC and control cell lines, CellTiter-Glo viability, 72 h; at 44.8 µM (top of the series) unless noted; further: nearly all actives have a fitted effect of over 60% in size
How it was run: (§1)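 qHTS format: cells treated with library compounds in DMSO across 8 (NPC) or 11 (MIPE) concentrations. Readout after 72 hr at 37 degree celsius was CellTiter-Glo luminescence.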

C33A = test: Primary qHTS to identify gynecologic anti-cancer compounds using libraries of approved drugs and bioactive compounds (AID 1345084); settings: Gynecologic cancer cell panel viability, ATPlite luminescence, 48 h; series mostly up to 57.5 µM; further: nearly all actives have a fitted effect of over 55% in size
How it was run: (§2)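 Five-concentration response, 48 h; readout is ATP-driven luciferase luminescence.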

CAOV3 = test: as above; settings: Gynecologic cancer cell panel viability, ATPlite luminescence, 48 h; series mostly up to 57.5 µM
How it was run: as §2

CASKI = test: as above; settings: Gynecologic cancer cell panel viability, ATPlite luminescence, 48 h; series mostly up to 57.5 µM
How it was run: as §2

Es-2 = test: as above; settings: Gynecologic cancer cell panel viability, ATPlite luminescence, 48 h; series mostly up to 57.5 µM
How it was run: as §2

HeLa = test: as above; settings: Gynecologic cancer cell panel viability, ATPlite luminescence, 48 h; series mostly up to 57.5 µM
How it was run: as §2

Hek293T = test: as above; settings: Gynecologic cancer cell panel viability, ATPlite luminescence, 48 h, control line for the selectivity index; series mostly up to 57.5 µM
How it was run: as §2

JEG-3 = test: as above; settings: Gynecologic cancer cell panel viability, ATPlite luminescence, 48 h; series mostly up to 57.5 µM
How it was run: as §2

OV90 = test: as above; settings: Gynecologic cancer cell panel viability, ATPlite luminescence, 48 h; series mostly up to 57.5 µM
How it was run: as §2

PA-1 = test: as above; settings: Gynecologic cancer cell panel viability, ATPlite luminescence, 48 h; series mostly up to 57.5 µM
How it was run: as §2

SKOV3 = test: as above; settings: Gynecologic cancer cell panel viability, ATPlite luminescence, 48 h; series mostly up to 57.5 µM
How it was run: as §2

Tov-21-G = test: as above; settings: Gynecologic cancer cell panel viability, ATPlite luminescence, 48 h; series mostly up to 57.5 µM
How it was run: as §2

Tov112D = test: as above; settings: Gynecologic cancer cell panel viability, ATPlite luminescence, 48 h; series mostly up to 57.5 µM
How it was run: as §2

MKL-2 = test: qHTS assay to identify novel small-molecules to repurpose for Merkel cell carcinoma treatment (AID 1296009); settings: MCC and control cell lines, CellTiter-Glo viability, 72 h; series mostly up to 46 µM; further: nearly all actives have a fitted effect of over 60% in size
How it was run: as §1

UISO = test: as above; settings: MCC and control cell lines, CellTiter-Glo viability, 72 h; series mostly up to 46 µM
How it was run: as §1

WaGa = test: as above; settings: MCC and control cell lines, CellTiter-Glo viability, 72 h; series mostly up to 46 µM
How it was run: as §1
On the % scale 0 is the no-effect control and ±100 the full control effect.

CC(O)/C=C/C1OC(=O)CC1Nc1ccc(C(=O)O)cc1 (stereo not given)
inactive: outcome (NIH3T3) | Potency (C33A) | Potency (CAOV3) | Potency (CASKI) | Potency (Es-2) | Potency (HeLa) | Potency (Hek293T) | Potency (JEG-3) | Potency (OV90) | Potency (PA-1) | Potency (SKOV3) | Potency (Tov-21-G) | Potency (Tov112D)

O=C(O)c1c(O)c(-c2ccccc2)nc2ccccc12
inactive: Potency (MKL-2) | outcome (NIH3T3) | Potency (UISO) | Potency (WaGa) | Potency (C33A) | Potency (CASKI) | Potency (Es-2) | Potency (HeLa) | Potency (Hek293T) | Potency (JEG-3) | Potency (OV90) | Potency (PA-1) | Potency (SKOV3) | Potency (Tov-21-G) | Potency (Tov112D)

CCC(C(=O)O)c1ccc(N2Cc3ccccc3C2=O)cc1 (stereo not given)
inactive: Potency (MKL-2) | Potency (UISO) | Potency (WaGa) | Potency (C33A) | Potency (CAOV3) | Potency (CASKI) | Potency (Es-2) | Potency (HeLa) | Potency (Hek293T) | Potency (JEG-3) | Potency (PA-1) | Potency (SKOV3) | Potency (Tov-21-G) | Potency (Tov112D)

CC1CC(O)C2(OC1=O)OC1C(O)C3C4CCC5CC(OC6OC(CO)C(O)C(O)C6OC6OC(C)C(O)C(O)C6O)CCC5(C)C4CCC3(C)C1C2C (stereo not given)
inactive: outcome (NIH3T3) inactive [at 17.4 µM] | Potency (C33A) | Potency (CAOV3) | Potency (CASKI) | Potency (Es-2) | Potency (HeLa) | Potency (Hek293T) | Potency (JEG-3) | Potency (OV90) | Potency (PA-1) | Potency (SKOV3) | Potency (Tov-21-G) | Potency (Tov112D)

COc1cc(Nc2nc3ccccc3nc2NS(=O)(=O)c2ccc(NC(=O)c3ccc(OC)c(C)c3)cc2)cc(OC)c1
inactive: outcome (NIH3T3) | Potency (C33A) | Potency (CAOV3) | Potency (CASKI) | Potency (Es-2) | Potency (HeLa) | Potency (Hek293T) | Potency (JEG-3) | Potency (OV90) | Potency (PA-1) | Potency (SKOV3) | Potency (Tov-21-G) | Potency (Tov112D)

Cn1nnc(-c2ccc(-c3ccc(N4C[C@H](CO)OC4=O)cc3F)cn2)n1
inactive: outcome (NIH3T3) | Potency (C33A) | Potency (CAOV3) | Potency (CASKI) | Potency (Es-2) | Potency (HeLa) | Potency (Hek293T) | Potency (JEG-3) | Potency (OV90) | Potency (PA-1) | Potency (SKOV3) | Potency (Tov-21-G) | Potency (Tov112D)

COC(=O)CC(O)CC(O)/C=C/c1c(C)ccc2c1C(O)CC(C)C2 (stereo not given)
inactive: outcome (NIH3T3) | Potency (C33A) | Potency (CAOV3) | Potency (CASKI) | Potency (Es-2) | Potency (HeLa) | Potency (Hek293T) | Potency (JEG-3) | Potency (OV90) | Potency (PA-1) | Potency (SKOV3) | Potency (Tov-21-G) | Potency (Tov112D)

CCNCc1nc2c(N)nc3ccccc3c2n1CC(C)(C)O
inactive: outcome (NIH3T3) | Potency (C33A) | Potency (CAOV3) | Potency (CASKI) | Potency (Es-2) | Potency (HeLa) | Potency (Hek293T) | Potency (JEG-3) | Potency (OV90) | Potency (PA-1) | Potency (SKOV3) | Potency (Tov-21-G) | Potency (Tov112D)

CC(C)C[C@H](CC(=O)NO)C(=O)N[C@H](C(=O)N[C@@H](C)C(=O)NCCN)C(C)(C)C
inactive: outcome (NIH3T3) inactive [at 9.27 µM] | activity change, negative = cytotoxicity (C33A) 18.9% [at 11.6 µM] | activity change, negative = cytotoxicity (CAOV3) 17.3% [at 11.6 µM] | activity change, negative = cytotoxicity (CASKI) 5.02% [at 11.6 µM] | activity change, negative = cytotoxicity (Es-2) 10.1% [at 11.6 µM] | activity change, negative = cytotoxicity (HeLa) 11.1% [at 11.6 µM] | activity change, negative = cytotoxicity (Hek293T) 15.9% [at 11.6 µM] | activity change, negative = cytotoxicity (JEG-3) 0.977% [at 11.6 µM] | activity change, negative = cytotoxicity (OV90) 19.6% [at 11.6 µM] | activity change, negative = cytotoxicity (PA-1) 8.02% [at 11.6 µM] | activity change, negative = cytotoxicity (SKOV3) 0% [at 11.6 µM] | activity change, negative = cytotoxicity (Tov-21-G) 7.8% [at 11.6 µM] | activity change, negative = cytotoxicity (Tov112D) -2.79% [at 11.6 µM]

C[C@H](CCC(=O)O)[C@H]1CC[C@H]2[C@@H]3C[C@H](O)[C@@H]4C[C@H](O)CC[C@]4(C)[C@H]3CC[C@]12C
inactive: outcome (NIH3T3) | Potency (C33A) | Potency (CAOV3) | Potency (CASKI) | Potency (Es-2) | Potency (HeLa) | Potency (Hek293T) | Potency (JEG-3) | Potency (OV90) | Potency (PA-1) | Potency (SKOV3) | Potency (Tov-21-G) | Potency (Tov112D)

C=C(C(=O)OC)C1C(O)CC2(C)C(=O)CCC(O)(CO)C2C1O (stereo not given)
inactive: outcome (NIH3T3) | Potency (C33A) | Potency (CAOV3) | Potency (CASKI) | Potency (Es-2) | Potency (HeLa) | Potency (Hek293T) | Potency (JEG-3) | Potency (OV90) | Potency (PA-1) | Potency (SKOV3) | Potency (Tov-21-G) | Potency (Tov112D)

C=CC(C)(C)c1[nH]c2cc3c(cc2c1CC1NC(=O)C2CCCN2C1=O)C=CC(C)(C)O3 (stereo not given)
inactive: outcome (NIH3T3) inactive [at 17.4 µM] | Potency (C33A) | Potency (CAOV3) | Potency (CASKI) | Potency (Es-2) | Potency (HeLa) | Potency (Hek293T) | Potency (JEG-3) | Potency (OV90) | Potency (PA-1) | Potency (SKOV3) | Potency (Tov-21-G) | Potency (Tov112D)

CC(C)/C=C1\NC(=O)C(C(C)C)n2c1nc1c(c2=O)C=CC=CO1 (stereo not given)
inactive: outcome (NIH3T3) | Potency (C33A) | Potency (CAOV3) | Potency (CASKI) | Potency (Es-2) | Potency (HeLa) | Potency (Hek293T) | Potency (JEG-3) | Potency (OV90) | Potency (PA-1) | Potency (SKOV3) | Potency (Tov-21-G) | Potency (Tov112D)

CC(C)c1ccc(CO)cc1O[C@@H]1O[C@H](CO)[C@@H](O)[C@H](O)[C@H]1O
inactive: outcome (NIH3T3) | Potency (C33A) | Potency (CAOV3) | Potency (CASKI) | Potency (Es-2) | Potency (HeLa) | Potency (Hek293T) | Potency (JEG-3) | Potency (OV90) | Potency (PA-1) | Potency (SKOV3) | Potency (Tov-21-G) | Potency (Tov112D)
